Screen size: about 65,000 compounds; about 45 (0.07%) were called active.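 How the source made its calls: active means inhibition above the mean of compound-free control plate wells plus 3 SD (cut at about 14% in these data); inactive means the rest.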 For the sample, actives were picked, then their nearest neighbours and some compounds at random.

For the assay, the target named is Collagenase 3 (Homo sapiens) (UniProt P45452). Description: inhibition of MMP13 collagenase activity – biochemical, FRET peptide cleavage, primary screen (AID 570).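 Further: 0% = DMSO wells and 100% = wells with reference MMP-13 inhibitor after basal subtraction.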 The settings on record: MMP-13 fTHP FRET cleavage, Mca fluorescence; at 4 µM; active compounds read high.
Consider `Cn1c(=O)c2c(nc(Br)n2CCSc2nc3ccccc3o2)n(C)c1=O`, for which the inhibition was 0.1% (inactive).

In the case of `C=CCSc1nnc(Cn2c(=O)sc3ccccc32)n1C`, the inhibition was -10.7% (inactive).

Regarding `Cc1cc(Nc2cccc(C)c2C)n2ncnc2n1`, the inhibition was 6.6% (inactive).

As for `CCN1CCN(Cc2c(O)ccc3c(=O)c(-c4ccc(OC)c(OC)c4)c(C(F)(F)F)oc23)CC1`, the inhibition was 4.7% (inactive).

In the case of `CC1(C)Oc2ccc3ccc(=O)oc3c2/C(=C/NCCO)C1=O`, the inhibition was 2.5% (inactive).

Consider `O=C(Nc1ccc(Cl)cn1)c1cnn2cccnc12`, for which the inhibition is -1.1% (inactive).

With `Cc1ccc(S(=O)(=O)c2c(N)n(C)c3nc4ccccc4nc23)cc1`, the inhibition is -244% (inactive).

Consider `O=C(O)C1CCN(S(=O)(=O)N2CCOCC2)CC1`, for which the inhibition was -0.5% (inactive).

On to `CC1CCN(C(=O)Cn2cc(C(=O)c3ccco3)c3ccccc32)CC1`, for which the inhibition is -1.8% (inactive).

In the case of `CN(c1ccccc1)c1ccc(/C=c2\s/c(=C(/C#N)C(=O)C(C)(C)C)n(Cc3ccco3)c2=O)cc1`, the inhibition is 15.4% (active).

With `CCCc1nc2c3cnn(-c4cccc(Cl)c4)c3ncn2n1`, the inhibition was -4.1% (inactive).

Consider `OCc1n[nH]c(CO)n1`, for which the inhibition is -2.9% (inactive).

As to `O=c1[nH]c(=O)n(Cc2ccco2)c2c1C(C(F)(F)F)(C(F)(F)F)N=C(c1ccco1)N2`, the inhibition was -3.7% (inactive).

Take `CCC(=O)Nc1cccc(NC(=O)c2cccnc2)c1`: the inhibition was -1.1% (inactive).

For `Cc1ccc(C(C)C)c(OCc2nnc(SCC(=O)Nc3nccs3)n2C)c1`, the inhibition was -0.8% (inactive).

For `Cc1cccc(N2CCN(S(=O)(=O)c3ccc4c(c3)c(=O)n(C)c(=O)n4C)CC2C)c1` (configuration not stated), the inhibition was 4.1% (inactive).

With `O=C(C(NS(=O)(=O)c1cccc2nsnc12)c1ccccc1)N1CCN(c2ccccn2)CC1` (configuration not stated), the inhibition is 7.2% (inactive).

For the molecule `Cc1noc(COc2ccccc2OCC(O)CNC(C)(C)C)n1` (configuration not stated), the inhibition was -0.8% (inactive).

As to `CCOC(=O)C(CCOc1cccc(CC)c1)C(=O)OCC`, the inhibition was 4.3% (inactive).

As to `CCCCCCC(=O)N(O)C1CC(=O)N(c2ccccc2)C1=O` (configuration not stated), the inhibition is 1% (inactive).

With `NC(CSC12CC3CC(CC(C3)C1)C2)C(=O)O` (configuration not stated), the inhibition is 2.6% (inactive).

Consider `CCC(C)Sc1nnc(-c2c[nH]c3ccccc23)n1CCOC` (configuration not stated), for which the inhibition was 6.4% (inactive).

As for `COC(=O)c1ccc(Oc2nc(NC(C)C)nc(SC)n2)cc1`, the inhibition is 0.3% (inactive).

As for `COc1cccc(NC(=O)C(C)Oc2ccccc2)c1` (configuration not stated), the inhibition is 2.2% (inactive).

Consider `C=CCn1cnc2scc(-c3ccccc3)c2c1=O`, for which the inhibition was 0.5% (inactive).

On to `Cc1nc(NC(CC(C)C)C(=O)O)c2nc(C)oc2n1` (configuration not stated), for which the inhibition is 0% (inactive).

As to `C=CCC(NCCCO)c1cccc(OC)c1OC` (configuration not stated), the inhibition was -1.4% (inactive).

As for `CCN1CCN(Cc2nc3c(c(=O)n(C)c(=O)n3C)n2CC(=O)c2ccccc2)CC1`, the inhibition was -8.7% (inactive).

On to `C=CCn1c(COc2ccccc2C)nnc1SCC(=O)O`, for which the inhibition was 5.1% (inactive).

In the case of `CCOc1nc(-c2ccc(OC)cc2)ccc1-c1noc(-c2cc(OC)c(OC)c(OC)c2)n1`, the inhibition is -11.5% (inactive).

`CCC/C(O)=C1\C(=O)CC(C)(C)CC1=Nc1ccccc1OC`: the inhibition was -1.2% (inactive).

In the case of `O=c1ccn(Cc2ccccc2Cl)cc1`, the inhibition was 0.5% (inactive).

Turning to `O=C(Cn1cnc2c(cnn2-c2ccccc2)c1=O)NCc1ccccc1`, the inhibition is -2% (inactive).

In the case of `COc1ccc(C2=NOC(C(=O)NCc3ccco3)C2)cc1OC` (configuration not stated), the inhibition was 1.2% (inactive).

In the case of `Cc1cc(C)c(C#N)c(SCc2ccc3c(c2)OCO3)n1`, the inhibition was 3.3% (inactive).

For `O=C(Nc1cccc(C(=O)N2CCCC2)c1)c1ccccc1`, the inhibition is -0.2% (inactive).

For the molecule `CCOC(=O)C1(c2ccccc2)NC(c2ccc(N(C)C)cc2)C2C(=O)N(C)C(=O)C21` (configuration not stated), the inhibition was -4.8% (inactive).

Consider `COc1ccccc1N(CC(=O)N1CCCCC1)S(=O)(=O)c1ccccc1`, for which the inhibition was 2.1% (inactive).

`COc1ccc(S(=O)(=O)N2CCCCC2)cc1Br`: the inhibition was 3.3% (inactive).

As to `Cc1nc2ccccc2c2oc(C(=O)NCC3CCCO3)cc12` (configuration not stated), the inhibition is -8.8% (inactive).

On to `CCOC(=O)CSc1nnc(CNc2ccc(F)cc2)o1`, for which the inhibition is -2.2% (inactive).

For `CN(C)CCOC(=O)C(c1ccccc1)C1(O)CCCC1` (configuration not stated), the inhibition is 3.8% (inactive).

Regarding `CCOc1ccc(C(=O)Nc2ccncc2)cc1`, the inhibition was 3.1% (inactive).

As to `COc1ccc(O)c(C(=O)c2cnc3onc(C(C)C)c3c2)c1`, the inhibition is 8.5% (inactive).

For `CC(NC(=O)c1ccco1)C(=O)Nc1nc(-c2ccccn2)cs1` (configuration not stated), the inhibition is 1.6% (inactive).

With `COc1ccc(-n2nnc3c(=O)n(CC(=O)OCc4ccccc4)cnc32)cc1`, the inhibition is 1.8% (inactive).

As to `Cc1nc(CNS(=O)(=O)c2cccnc2)cs1`, the inhibition was 2.4% (inactive).

Turning to `O=C(CN1C2CCC1CC(NC(=O)C1CC1)C2)NCc1ccccc1` (configuration not stated), the inhibition was -1.1% (inactive).

Consider `CCC(C)NC(=O)N[C@@H](CCSC)C(=O)O` (some centres not stated), for which the inhibition is 1.5% (inactive).

Regarding `C=CCNC(=O)c1cc(-c2ccccc2O)on1`, the inhibition was 6% (inactive).

On to `O=C(CN(CC1CCCO1)C(=O)CNS(=O)(=O)c1ccccc1)NCc1ccccc1` (configuration not stated), for which the inhibition is -0.3% (inactive).

With `CCc1c(C)nc(N2CCN(Cc3ccccc3)CC2)[nH]c1=O`, the inhibition is -7.8% (inactive).

Consider `CCc1nnc(NC(=O)CSc2nnc(Cc3ccccc3)n2-c2ccc(OC)cc2)s1`, for which the inhibition was 3.3% (inactive).

For `CCCN1CC=C2C(C#N)=C(N)C(C#N)(C#N)C(c3cc(OC)ccc3OC)C2C1` (configuration not stated), the inhibition was -14.3% (inactive).

Regarding `Cc1ccsc1CNn1cnnc1SCc1ccccc1F`, the inhibition was 9.3% (inactive).

Regarding `CN(CCCC(=O)Nc1nccs1)S(=O)(=O)c1ccc(Cl)cc1`, the inhibition was 6% (inactive).

For `O=C(Cn1c(-c2cncs2)nc2ccccc21)NC1CCCC1`, the inhibition was -3.3% (inactive).

On to `CC12CN3CC(C)(CN(C1)C3c1ccc(Cl)cc1Cl)C2=O` (configuration not stated), for which the inhibition is 6.8% (inactive).

`CCOC(=O)C1=C(C)NC(C)=C(C(=O)OCC)C1c1ccccn1`: the inhibition was -0.7% (inactive).

Turning to `CN(C(=O)C1CCOC1)c1nnc(-c2cccnc2)s1` (configuration not stated), the inhibition is -4.2% (inactive).

Regarding `Cc1cccc(-n2c(Cc3cc(=O)[nH]c(=O)[nH]3)nnc2SC(C)C)c1`, the inhibition was 2.4% (inactive).

For the molecule `O=C(CSc1nnc(-c2cccs2)n1-c1ccccc1)N1CCN(C(=O)c2ccco2)CC1`, the inhibition was 2.3% (inactive).

In the case of `COCCNCCOCCOc1cccc(OC)c1`, the inhibition is -0.9% (inactive).

In the case of `CCOC(=O)c1sc(=S)n(-c2cccc(OC)c2)c1N`, the inhibition was 5.8% (inactive).

As for `CC(C)c1ccc(-c2nn[nH]n2)cc1`, the inhibition is 0.3% (inactive).

Consider `COc1cc(C(O)c2nc3ccccc3n2C)cc(OC)c1OC` (configuration not stated), for which the inhibition was 1% (inactive).

For the molecule `Cc1nonc1OCCn1nnnc1N`, the inhibition was -19.6% (inactive).

Consider `COc1ccccc1N1CC(O)=C(c2nc3ccccc3s2)C1=N`, for which the inhibition is -5.8% (inactive).

As to `C=CCNc1nnc(C)c2ccccc12`, the inhibition is 3.5% (inactive).

Regarding `Cc1cc(C(F)(F)F)n2ncc(-c3ccccc3)c2n1`, the inhibition is 3.8% (inactive).

Consider `CCOC(=O)N1CCN(C(=O)C2CCN(S(C)(=O)=O)CC2)CC1`, for which the inhibition was -0.8% (inactive).

With `CCOC(=O)N1CCN(C(=O)CNC(=O)Cc2ccc(Cl)cc2)CC1`, the inhibition is -1.6% (inactive).

Turning to `COc1cccc(-c2nnc(N(C)C(=O)c3ccno3)s2)c1`, the inhibition was -8.4% (inactive).

Take `CCOC(=O)CNC(=O)CSc1nnc(-c2cccc(OC)c2)n1CC`: the inhibition is 3.6% (inactive).

Turning to `Cc1ccccc1NC(=O)NCc1ccco1`, the inhibition is 2.4% (inactive).

For the molecule `CCn1cc(C(=O)N2CC=C(c3ccccc3)CC2)c(=O)c2ccc(C)nc21`, the inhibition was 0.8% (inactive).

With `O=C(O)CCSc1nnc(-c2ccccc2)n1-c1ccccc1`, the inhibition is -3.8% (inactive).

For the molecule `CCOc1ccccc1C(=O)NCc1ccco1`, the inhibition was 3.2% (inactive).

For the molecule `O=C(COc1ccccc1)N1CCc2ccccc2C1`, the inhibition was 1.4% (inactive).

`Cn1c(Cc2csc(N)n2)nnc1SC/C=C/c1ccccc1`: the inhibition was 6.2% (inactive).

Take `O=C1C(C=NCC2CCCO2)=C(O)c2ccccc21` (configuration not stated): the inhibition is 3.3% (inactive).

Regarding `Cc1cccc2cc(CN(Cc3nnnn3Cc3ccccc3)C3CCCC3)c(=O)[nH]c12`, the inhibition was -8.4% (inactive).

As to `COC(CCN(C)C)(c1ccccc1)c1ccccc1`, the inhibition was -0.2% (inactive).

Regarding `Cc1oc(-c2cccc(Cl)c2)[n+]([O-])c1C`, the inhibition was -6.2% (inactive).

As for `O=C(CSc1n[nH]c(-c2cccnc2)n1)Nc1ccnc2ccccc12`, the inhibition was -1.2% (inactive).

`COc1ccccc1CNC(=O)C1CCCN(S(=O)(=O)c2cccc3cccnc23)C1` (configuration not stated): the inhibition is 2.1% (inactive).

On to `COc1ccc2c(c1)OC(O)(C(F)(F)C(F)F)CC2=O` (configuration not stated), for which the inhibition is 4.3% (inactive).

Turning to `COC(=O)c1ccc(S(=O)(=O)c2ccc(C(=O)OC)s2)s1`, the inhibition is -1.3% (inactive).

On to `CCOC(=O)n1c(SCC(=O)N(CC)CC)nc2ccccc21`, for which the inhibition was -1.9% (inactive).

Turning to `O=C(NCCCN1CCN(c2ccccc2F)CC1)C1CCC(=O)N1C1CCCCC1` (configuration not stated), the inhibition is 1.3% (inactive).

On to `CCc1nnc(NC(=O)c2c(O)c3c([nH]c2=O)CCCC3)s1`, for which the inhibition is -11% (inactive).

As for `O=C(CN1CCN(c2ncc(C(F)(F)F)cc2Cl)CC1)Nc1ccc2c(c1)OCO2`, the inhibition was 2.7% (inactive).

Take `O=C(CCCN1C(=O)CCC1=O)Nc1ccc(Cl)c(C(F)(F)F)c1`: the inhibition was 1.9% (inactive).

Regarding `CCC(=O)Nc1ccc2c(c1)nc(CCN1CCN(C)CC1)n2C`, the inhibition was -0.5% (inactive).

With `Cc1cc(/C=N/n2cnnc2)c(C)n1-c1ccc2ncccc2c1`, the inhibition was -12% (inactive).

In the case of `CCCC(C(=O)N1CCOCC1)N1C(=O)C2C3C=CC(C3)C2C1=O` (configuration not stated), the inhibition was 4.6% (inactive).

For the molecule `COc1ccccc1N(C(=O)Cn1nnc2ccccc21)C(C(=O)NCc1ccco1)c1ccc(C)o1` (configuration not stated), the inhibition was 7.4% (inactive).

With `N#CCSc1nc2ccccc2c(=O)n1-c1ccccc1`, the inhibition is -3.9% (inactive).

As to `CN(C)/C=C/c1c(C#N)c(=O)ncn1Cc1ccccc1`, the inhibition is 2.5% (inactive).

Consider `CC(C)N1C(=O)C2C(C(=O)NC3CCCCC3)C3C=CC2(O3)C1C(=O)NC1CCCC1` (configuration not stated), for which the inhibition was -2.8% (inactive).

On to `CC1C=CCC2C(=O)N(c3cccc(C(=O)N4CCCCCC4)c3)C(=O)C12` (configuration not stated), for which the inhibition was 4.6% (inactive).

For `COC(=O)c1c(-c2ccc(C)cc2)csc1N`, the inhibition is -8.5% (inactive).

By inhibition is commonly meant the change of the read-out against control, counted positive when it falls.

For the origin of these results see PubChem BioAssay AID570 (The Scripps Research Institute Molecular Screening Center, 2006).
